Seven compounds from PubChem BioAssay (EPA / NIEHS) can be followed below.

Experiment [1] addresses Paired box protein Pax-6 (Homo sapiens) (UniProt P26367). The experiment in a line: ATG_Pax6_CIS: Attagene CIS-FACTORIAL HepG2 Assay for human Paired Box 6 (PAX6) (AID 2282956). To be noted: HepG2 CIS-FACTORIAL PAX6 reporter transcription, RNA readout; actives raise or lower the signal. The method, boiled down:
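DMSO-referenced bidirectional fits of reporter mRNA fluorescence; HepG2 with transient cis-promoter MRTUs, 24 h post-dose, RT-PCR plus capillary electrophoresis detection.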

Experiment [2] in a line: ATG_PXRE_CIS: Attagene CIS-FACTORIAL HepG2 Assay for human Pregnane X Receptor Element (PXRE) (AID 2282957). To be noted: HepG2 Attagene CIS-FACTORIAL PXRE reporter, mRNA; actives raise or lower the signal. The method, boiled down: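 Read-out: fluorescence of reporter-specific RT-PCR products resolved by capillary electrophoresis, fitted bidirectionally relative to DMSO. Human HepG2 liver cells carried transfected cis-promoter reporter units and were exposed to chemicals for 24 h.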

Experiment [3] can be described thus: ATG_PPRE_CIS: Attagene CIS-FACTORIAL HepG2 Assay for human Peroxisome Proliferator-activated Response Element (PPRE) (AID 2282958). To be noted: HepG2 PPRE cis-element reporter, Attagene transcription factor profiling; actives raise or lower the signal. The method, boiled down:
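After human HepG2 hepatoma cells were transiently transfected with cis-promoter reporter constructs, they were exposed to test chemicals for 24 hours. Reporter RNA was then reverse-transcribed, PCR-amplified, FAM-labeled, HpaI-digested and quantified by capillary electrophoresis.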

Experiment [4] can be described thus: ATG_RORE_CIS: Attagene CIS-FACTORIAL HepG2 Assay for human RAR-related Orphan Receptor Element (RORE) (AID 2282959). Conditions: HepG2 Attagene cis-factorial RORE reporter, mRNA; actives raise or lower the signal. The method, boiled down: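 Measured here: transcript induction of a cis-regulated reporter in HepG2 cells transiently transfected via FuGene 6. After 24 h, RNA was processed by RT-PCR and fluorescent capillary electrophoresis; DMSO defined baseline activity.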

Experiment [5] can be described thus: ATG_Sox_CIS: Attagene CIS-FACTORIAL HepG2 Assay for human SRY-box transcription factor (SOX) (AID 2282960). Conditions: HepG2 Attagene cis-factorial SOX reporter, mRNA; actives raise or lower the signal. The method, boiled down:
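Using transiently transfected HepG2 cells, reporter transcription driven by cis elements was assessed 24 h after dosing. Signal was fluorescence of capillary-separated RT-PCR products, with DMSO defining baseline activity.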

For experiment [6], the target named is Transcription factor Sp1 (Homo sapiens) (UniProt P08047). The experiment in a line: ATG_Sp1_CIS: Attagene CIS-FACTORIAL HepG2 Assay for human Specificity Protein 1 (Sp1) (AID 2282961). To be noted: HepG2 Sp1 cis-reporter transcription, actives raise or lower the signal. The gist of the method: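 After transient transfection of HepG2 cells with cis-promoter reporter units and 24 h chemical treatment, reporter transcripts were quantified by RT-PCR and capillary electrophoresis fluorescence. Gain- and loss-of-signal fitted against DMSO.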

Experiment [7] can be described thus: ATG_SREBP_CIS: Attagene CIS-FACTORIAL HepG2 Assay for human Sterol Regulatory Element Binding (SREBP) (AID 2282962). To be noted: HepG2 Attagene cis-factorial SREBP reporter, mRNA; actives raise or lower the signal. The gist of the method:
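In this cis-format assay, HepG2 liver cells express reporters controlled by promoter elements responsive to native transcription factors. Exposure lasts 24 h; reporter mRNA fluorescence from capillary electrophoresis gives the signal, fitted bidirectionally against DMSO.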

Experiment [8] concerns the target Signal transducer and activator of transcription 3 (Homo sapiens) (UniProt P40763). Briefly: ATG_STAT3_CIS: Attagene CIS-FACTORIAL HepG2 Assay for human Signal Transducer and Activator of Transcription 3 (STAT3) (AID 2282963). To be noted: HepG2, Attagene cis-factorial STAT3 reporter transcription; actives raise or lower the signal. The gist of the method:
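Cis-factorial format: endogenous transcription factors in HepG2 drive transfected reporter units. After 24 h treatment, reporter RNA was reverse-transcribed, amplified, FAM-labelled and HpaI-digested before CE analysis; activity scored in both directions against DMSO.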

Experiment [9] in a line: ATG_TA_CIS: Attagene CIS-FACTORIAL HepG2 Assay for human TA Basal Promoter (AID 2282964). To be noted: HepG2 Attagene CIS-factorial TA basal promoter reporter; actives raise or lower the signal. The gist of the method: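 Multiplexed mRNA reporter assay, HepG2, 24 h. Reporter cDNA amplified, 6-FAM primer-extended, HpaI-cut, CE-sized; DMSO = negative control and baseline.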

Experiment [10] can be described thus: ATG_TCF_b_cat_CIS: Attagene CIS-FACTORIAL HepG2 Assay for human T-Cell-Factor with beta-catenin (TCF/b-cat) (AID 2282965). To be noted: HepG2 TCF/beta-catenin cis-reporter transcription, actives raise or lower the signal. The method, boiled down: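 Endogenous TCF/LEF activity read as reporter transcript level via RT-PCR and capillary electrophoresis fluorescence in transfected HepG2, 24 h exposure; gain or loss of signal fitted against DMSO controls.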

A short description of experiment [11]: ATG_TAL_CIS: Attagene CIS-FACTORIAL HepG2 Assay for human TAL Basal Promoter (AID 2282966).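 Also: background control endpoint measuring basal TAL promoter reporter mRNA not a specific factor.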 To be noted: HepG2 Attagene cis-factorial TAL promoter reporter; actives raise or lower the signal. The gist of the method: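 HepG2, transient MRTU transfection, 24 h compound exposure; RNA → oligo(dT) RT → PCR → 6-FAM primer extension → HpaI digest → CE fluorescence. Bidirectional curve fit vs DMSO. Background-control readout.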

Experiment [12] in a line: ATG_TGFb_CIS: Attagene CIS-FACTORIAL HepG2 Assay for human Transforming Growth Factor (TGF) (AID 2282967). Conditions: HepG2 Attagene CIS TGFb reporter, mRNA transcription; actives raise or lower the signal. The gist of the method:
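Transcript-level reporter readout: HepG2 transfectants, 24 h exposure, RNA to cDNA, reporter-specific PCR, fluorescent primer extension, capillary sizing against ROX standards. Gain- or loss-of-signal relative to DMSO.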

The nature of experiment [13]: ATG_VDRE_CIS: Attagene CIS-FACTORIAL HepG2 Assay for human Vitamin D Receptor Element (VDRE) (AID 2282968). To be noted: HepG2 VDRE cis-reporter transcription, actives raise or lower the signal. The method, boiled down: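 Measures endogenous factor activity through cis-element-driven reporter transcripts in transiently transfected HepG2. Cells are treated 24 h; reporter mRNA is quantified by RT-PCR and capillary electrophoresis; fitting is bidirectional.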

The target of experiment [14] is Estrogen receptor (Homo sapiens) (UniProt P03372). The experiment in a line: ATG_ERa_TRANS: Attagene TRANS-FACTORIAL HepG2 Assay for human Estrogen Receptor alpha (ERa) (AID 2282970; active = hit-call score of the fitted dose curve at least 0.9, where 1 is the maximum). Conditions: HepG2 Attagene TRANS ERa GAL4 reporter, mRNA. The gist of the method: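 Reporter mRNA induction after 24 hours, detected by fluorescent RT-PCR and capillary electrophoresis, gives the read-out. Cells are HepG2 transiently transfected with GAL4-UAS reporter transcription units responding to chimeric NR-Gal4. Activity is taken as gain of signal over DMSO baseline.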

Experiment [15] addresses X-box-binding protein 1 (Homo sapiens) (UniProt P17861). Briefly: ATG_Xbp1_CIS: Attagene CIS-FACTORIAL HepG2 Assay for human X-box Binding Protein 1 (XBP1) (AID 2282972). To be noted: HepG2 XBP1 cis-element reporter, Attagene multiplex; actives raise or lower the signal. The method, boiled down:
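Changes in reporter transcript abundance, read by RT-PCR and capillary electrophoresis, reflect endogenous transcription factor activity. Transfected HepG2 cells received compound for 24 hours; DMSO defined baseline for bidirectional analysis.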

Experiment [16] is described as follows: ATG_M_19_TRANS: Attagene TRANS-FACTORIAL HepG2 Assay for M19 Transcription Factor (Internal Marker) (AID 2282974; active = hit-call score of the fitted dose curve at least 0.9, where 1 is the maximum). Conditions: HepG2 Attagene TRANS-FACTORIAL M19 internal marker reporter. The method, boiled down: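 Gain-of-signal in reporter mRNA, relative to DMSO, was scored from capillary electrophoresis fluorescence. HepG2 cells carried transiently transfected multiple reporter transcription units and were incubated with test chemicals for 24 h.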

A short description of experiment [17]: ATG_GAL4_TRANS: Attagene TRANS-FACTORIAL HepG2 Assay for GAL4 (Internal Marker) (AID 2282976; active = hit-call score of the fitted dose curve at least 0.9, where 1 is the maximum). To be noted: HepG2 Attagene TRANS GAL4 internal marker reporter. The method, boiled down: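 RT-PCR/capillary electrophoresis readout of reporter mRNA. HepG2, transient MRTU transfection (GAL4-UAS reporters), 24 h compound exposure. Background-control endpoint, positive direction vs DMSO baseline.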

The nature of experiment [18]: ATG_PBREM_CIS: Attagene CIS-FACTORIAL HepG2 Assay for human Phenobarbital-responsive Enhancer Module (PBREM) (AID 2282955). To be noted: HepG2 PBREM cis-reporter, Attagene multiplexed transcription; actives raise or lower the signal. The gist of the method: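 Readout: reporter mRNA, fluorescent RT-PCR fragments separated by capillary electrophoresis. System: HepG2 transiently transfected with cis-regulated reporter units. Exposure: 24 h. Analysis: bidirectional, DMSO baseline.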

Experiment [19] addresses Nuclear receptor subfamily 1 group I member 3 (Homo sapiens) (UniProt Q14994). Briefly: ATG_CAR_TRANS: Attagene TRANS-FACTORIAL HepG2 Assay for human Constitutive Androstane Receptor (CAR) (AID 2282969; active = hit-call score of the fitted dose curve at least 0.9, where 1 is the maximum;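 also: activators raise reporter mRNA above DMSO so AC50 marks induction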). Conditions: HepG2 Attagene TRANS-FACTORIAL CAR reporter. The gist of the method:
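Signal is reporter mRNA induction relative to DMSO, measured 24 h after dosing by RT-PCR with fluorescent primer extension and capillary electrophoresis. Human HepG2 liver cells carried transiently transfected chimeric NR-Gal4/GAL4-UAS reporter constructs.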

The target of experiment [20] is Steroid hormone receptor ERR1 (Homo sapiens) (UniProt P11474). Briefly: ATG_ERRa_TRANS: Attagene TRANS-FACTORIAL HepG2 Assay for human Estrogen-Related Receptor alpha (ERRa) (AID 2282971; active = hit-call score of the fitted dose curve at least 0.9, where 1 is the maximum). Conditions: HepG2 Attagene TRANS reporter, ERRa transactivation. The method, boiled down:
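Transfected HepG2, 24 h dosing, ERRa-Gal4 chimera driving GAL4-UAS reporter. Readout: reporter mRNA via RT-PCR plus capillary electrophoresis (fluorescence). Positive direction vs DMSO control.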

Records with an inconclusive call do not appear. Activity calls are given as the source filed them. The calls were made as follows, unless noted: active = hit-call score of the fitted dose curve at least 0.9, where 1 is the maximum; inactive = score below 0.9.

Signal transducer and activator of transcription 3 (Homo sapiens), sequence (P40763 whole entry, looked up): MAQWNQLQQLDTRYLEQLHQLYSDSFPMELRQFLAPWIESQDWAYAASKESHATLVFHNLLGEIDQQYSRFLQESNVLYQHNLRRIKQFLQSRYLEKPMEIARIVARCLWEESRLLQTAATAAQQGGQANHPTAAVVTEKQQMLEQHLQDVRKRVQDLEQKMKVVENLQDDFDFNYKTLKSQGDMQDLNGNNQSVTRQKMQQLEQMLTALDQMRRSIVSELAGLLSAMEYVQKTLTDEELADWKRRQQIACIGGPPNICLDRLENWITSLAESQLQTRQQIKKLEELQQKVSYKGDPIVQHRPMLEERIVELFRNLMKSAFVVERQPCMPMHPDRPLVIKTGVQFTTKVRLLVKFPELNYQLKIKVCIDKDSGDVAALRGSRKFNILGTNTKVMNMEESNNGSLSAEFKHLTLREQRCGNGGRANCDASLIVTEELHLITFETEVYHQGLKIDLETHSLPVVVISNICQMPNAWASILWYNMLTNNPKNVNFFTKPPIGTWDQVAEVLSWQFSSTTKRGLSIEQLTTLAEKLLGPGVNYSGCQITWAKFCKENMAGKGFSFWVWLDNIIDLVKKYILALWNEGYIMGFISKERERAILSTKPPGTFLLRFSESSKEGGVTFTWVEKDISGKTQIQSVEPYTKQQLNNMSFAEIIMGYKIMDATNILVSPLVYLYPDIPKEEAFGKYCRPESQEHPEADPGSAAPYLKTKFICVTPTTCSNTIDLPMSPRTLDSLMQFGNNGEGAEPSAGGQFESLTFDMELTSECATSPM
Paired box protein Pax-6 (Homo sapiens), sequence (P26367 whole entry, looked up): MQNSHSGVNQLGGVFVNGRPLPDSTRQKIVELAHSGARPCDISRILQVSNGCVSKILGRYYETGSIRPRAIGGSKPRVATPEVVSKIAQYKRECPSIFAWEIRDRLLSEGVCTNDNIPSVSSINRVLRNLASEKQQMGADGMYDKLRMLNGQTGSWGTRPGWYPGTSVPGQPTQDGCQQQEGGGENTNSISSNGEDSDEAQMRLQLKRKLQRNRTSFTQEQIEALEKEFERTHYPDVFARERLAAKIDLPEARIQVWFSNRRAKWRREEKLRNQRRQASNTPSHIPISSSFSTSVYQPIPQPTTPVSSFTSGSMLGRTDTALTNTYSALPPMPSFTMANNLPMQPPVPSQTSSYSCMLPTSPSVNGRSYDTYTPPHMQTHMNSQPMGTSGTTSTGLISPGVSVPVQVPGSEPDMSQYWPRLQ
Estrogen receptor (Homo sapiens), sequence (P03372 whole entry, looked up, the tested form may be a part): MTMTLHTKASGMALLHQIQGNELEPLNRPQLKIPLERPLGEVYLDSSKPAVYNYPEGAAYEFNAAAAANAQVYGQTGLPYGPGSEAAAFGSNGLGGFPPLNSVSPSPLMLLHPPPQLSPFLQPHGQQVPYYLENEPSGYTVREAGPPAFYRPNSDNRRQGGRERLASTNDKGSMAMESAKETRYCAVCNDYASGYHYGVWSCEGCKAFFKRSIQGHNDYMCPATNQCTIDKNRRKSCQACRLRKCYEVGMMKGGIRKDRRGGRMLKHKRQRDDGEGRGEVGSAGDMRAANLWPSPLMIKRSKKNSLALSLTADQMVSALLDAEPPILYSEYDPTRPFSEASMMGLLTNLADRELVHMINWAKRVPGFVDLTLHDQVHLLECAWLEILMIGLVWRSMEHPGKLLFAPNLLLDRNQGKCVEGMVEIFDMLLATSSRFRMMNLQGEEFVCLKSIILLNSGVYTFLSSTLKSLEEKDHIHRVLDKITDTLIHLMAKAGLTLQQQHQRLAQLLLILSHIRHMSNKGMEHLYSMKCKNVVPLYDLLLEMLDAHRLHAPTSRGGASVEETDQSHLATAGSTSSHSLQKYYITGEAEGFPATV
Nuclear receptor subfamily 1 group I member 3 (Homo sapiens), sequence (Q14994 whole entry, looked up, the tested form may be a part): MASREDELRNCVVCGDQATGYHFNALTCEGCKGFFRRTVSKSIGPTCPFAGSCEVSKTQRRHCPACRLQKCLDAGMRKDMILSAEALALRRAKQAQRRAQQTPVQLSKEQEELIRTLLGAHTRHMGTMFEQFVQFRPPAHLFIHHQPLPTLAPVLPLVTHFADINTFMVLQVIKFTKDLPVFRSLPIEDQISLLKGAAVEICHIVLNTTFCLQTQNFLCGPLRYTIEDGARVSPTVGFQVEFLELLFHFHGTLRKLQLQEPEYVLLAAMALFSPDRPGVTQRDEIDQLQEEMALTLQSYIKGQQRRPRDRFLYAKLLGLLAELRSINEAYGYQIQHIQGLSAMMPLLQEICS
Transcription factor Sp1 (Homo sapiens), sequence (P08047 whole entry, looked up): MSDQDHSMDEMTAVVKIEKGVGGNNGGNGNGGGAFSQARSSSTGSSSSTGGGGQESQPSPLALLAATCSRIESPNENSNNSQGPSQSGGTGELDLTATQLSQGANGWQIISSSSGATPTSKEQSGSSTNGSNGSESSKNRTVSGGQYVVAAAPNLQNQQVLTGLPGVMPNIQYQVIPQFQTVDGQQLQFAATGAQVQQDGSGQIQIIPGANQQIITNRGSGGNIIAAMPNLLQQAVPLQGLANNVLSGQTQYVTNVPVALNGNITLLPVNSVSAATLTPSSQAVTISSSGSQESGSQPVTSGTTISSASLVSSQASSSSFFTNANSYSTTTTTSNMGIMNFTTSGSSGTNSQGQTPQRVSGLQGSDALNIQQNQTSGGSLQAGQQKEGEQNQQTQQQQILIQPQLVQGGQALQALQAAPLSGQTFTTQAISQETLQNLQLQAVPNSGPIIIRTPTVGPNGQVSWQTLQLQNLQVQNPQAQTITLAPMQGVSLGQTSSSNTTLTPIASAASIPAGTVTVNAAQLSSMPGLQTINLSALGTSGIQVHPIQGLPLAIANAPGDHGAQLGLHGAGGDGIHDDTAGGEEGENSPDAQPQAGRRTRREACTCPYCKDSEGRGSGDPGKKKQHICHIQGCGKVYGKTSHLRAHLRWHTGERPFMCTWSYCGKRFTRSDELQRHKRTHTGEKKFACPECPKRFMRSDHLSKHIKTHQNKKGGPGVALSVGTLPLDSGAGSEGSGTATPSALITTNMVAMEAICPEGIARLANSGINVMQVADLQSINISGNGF
X-box-binding protein 1 (Homo sapiens), sequence (P17861 whole entry, looked up): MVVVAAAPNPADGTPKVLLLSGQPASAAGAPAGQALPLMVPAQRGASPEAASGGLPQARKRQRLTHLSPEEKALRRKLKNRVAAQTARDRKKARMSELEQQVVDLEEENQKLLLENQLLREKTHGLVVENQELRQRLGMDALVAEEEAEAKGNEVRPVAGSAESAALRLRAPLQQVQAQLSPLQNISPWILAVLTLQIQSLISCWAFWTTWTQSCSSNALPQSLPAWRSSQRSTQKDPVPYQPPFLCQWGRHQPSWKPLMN
Steroid hormone receptor ERR1 (Homo sapiens), sequence (P11474 whole entry, looked up, the tested form may be a part): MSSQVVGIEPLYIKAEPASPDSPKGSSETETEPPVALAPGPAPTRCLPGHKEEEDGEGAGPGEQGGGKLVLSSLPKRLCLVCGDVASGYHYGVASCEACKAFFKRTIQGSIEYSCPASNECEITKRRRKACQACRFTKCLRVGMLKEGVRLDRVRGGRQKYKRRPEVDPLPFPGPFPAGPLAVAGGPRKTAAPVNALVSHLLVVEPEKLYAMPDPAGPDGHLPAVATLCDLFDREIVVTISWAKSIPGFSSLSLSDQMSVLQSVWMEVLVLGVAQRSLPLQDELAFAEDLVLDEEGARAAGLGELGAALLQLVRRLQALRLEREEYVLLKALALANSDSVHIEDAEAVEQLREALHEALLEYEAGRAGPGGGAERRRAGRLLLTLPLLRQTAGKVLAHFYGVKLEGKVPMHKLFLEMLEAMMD

Broadly, the AC50 is the concentration giving half of the maximal activity seen. In the case of `COc1ccccc1O`, the outcome in [1], in experiment [3], in experiment [4], in experiment [5], in experiment [6] and in experiment [7] was inactive. The compound was classed as inactive in experiment [8], in experiment [9], in experiment [10], in experiment [11], in experiment [12] and in experiment [13]. Moreover, the call in experiment [14], in experiment [15], in [16] and in [17] was inactive. Further, the AC50 in experiment [2] was 69.3 µM (active).
As for `CCCCCCCCCCCCN1CCOCC1`, the outcome in experiment [18], in experiment [1], in experiment [3], in [4], in experiment [5] and in [6] was inactive. Also, the result in [8], in experiment [9], in [10], in experiment [12], in experiment [19] and in experiment [14] was inactive. Also, the result in experiment [20] and in experiment [17] was inactive. The results for the AC50 in experiment [13] and in [15] were 60.6 µM (active) and 46.9 µM (active), respectively.
Regarding `CN(C)c1ccc(C=O)cc1`, the result in experiment [18], in experiment [1], in experiment [3], in experiment [4], in experiment [5] and in [6] was inactive. Further, the compound was classed as inactive in experiment [7], in [8], in experiment [9], in [10], in experiment [11] and in experiment [12]. Moreover, the call in [13], in experiment [14], in experiment [20], in experiment [15] and in experiment [17] was inactive.
As to `CC1=CCC(=C(C)C)CC1`, the outcome in experiment [18], in [1], in experiment [5], in experiment [6], in experiment [7] and in experiment [8] was inactive. Further, the call in [9], in experiment [11], in experiment [12], in experiment [15], in experiment [16] and in experiment [17] was inactive. The AC50 in experiment [2] is 5.48 µM (active); in experiment [14] it was 33.3 µM (active).
Turning to `Cc1ccc(C(C)(C)O)cc1`, the compound was called inactive in experiment [1], in experiment [2], in experiment [3], in experiment [4], in experiment [5] and in [6]. Moreover, the result in experiment [7], in experiment [8], in experiment [9], in [10], in experiment [11] and in experiment [12] was inactive. Besides, the result in experiment [13], in experiment [19], in [14] and in experiment [15] was inactive.
For `CCCCCCCCOC(=O)c1ccc(O)cc1`, the outcome in experiment [18], in experiment [1], in [5], in experiment [6], in experiment [7] and in [8] was inactive. The compound was called inactive in [9], in experiment [10], in experiment [11], in [12], in [19] and in experiment [15]. Besides, the compound was classed as inactive in experiment [16] and in [17]. Also, the values for the AC50 in experiment [2] and in [14] were 13.4 µM (active) and 5.53 µM (active), respectively.
As to `CCOC(=O)C(=O)OCC`, the outcome in experiment [18], in experiment [1], in [3], in experiment [4], in [5] and in experiment [6] was inactive. Also, the call in experiment [7], in [8], in experiment [9], in experiment [10], in experiment [12] and in experiment [13] was inactive. In addition, the compound was called inactive in [20], in experiment [15], in [16] and in [17].
